NPC1 promoter act = activates the NPC1 promoter; Huh7 NPC1 promoter luciferase reporter, 24 h; Potency, µM (series often up to 9.22 µM), most hits filed as activators; 2.4% of 320,000 active; AID 485313; also: nearly all actives have a fitted effect of over 60% in size
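Compounds in DMSO were transferred onto Huh7 NPC1-luciferase reporter cells pre-incubated 2 h; after 24 h at 37 °C, Amplite reagent was dispensed and luminescence recorded 10 min later.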
SMN2 splice up = enhancers of SMN2 splice variant expression; HEK293 SMN2-luciferase splicing reporter, luminescence, 30-36 h; Potency, µM (titrated, usually from 46.1 µM), usual class: activators; 2.8% of 210,000 active; AID 1458; also: nearly all actives have a fitted effect of over 55% in size
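qHTS luciferase splicing reporter: luminescence rises when SMN2 exon 7 is included in transfected HEK293 cells. Compound exposure lasted 30-36 h at 37C, with 4.5 mM final sodium butyrate as control, followed by a ONE-Glo read.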
FLuc modulator = counter-screen for miR-21 project: firefly luciferase inhibitors or activators; P08659; purified FLuc, Km substrates, luminescence inhibition; Potency, µM (series often up to 57.5 µM), most hits filed as inhibitors; 6.9% of 360,000 active; AID 588342; also: nearly all actives have a fitted effect of over 55% in size
Target sequence (P08659 whole entry, looked up): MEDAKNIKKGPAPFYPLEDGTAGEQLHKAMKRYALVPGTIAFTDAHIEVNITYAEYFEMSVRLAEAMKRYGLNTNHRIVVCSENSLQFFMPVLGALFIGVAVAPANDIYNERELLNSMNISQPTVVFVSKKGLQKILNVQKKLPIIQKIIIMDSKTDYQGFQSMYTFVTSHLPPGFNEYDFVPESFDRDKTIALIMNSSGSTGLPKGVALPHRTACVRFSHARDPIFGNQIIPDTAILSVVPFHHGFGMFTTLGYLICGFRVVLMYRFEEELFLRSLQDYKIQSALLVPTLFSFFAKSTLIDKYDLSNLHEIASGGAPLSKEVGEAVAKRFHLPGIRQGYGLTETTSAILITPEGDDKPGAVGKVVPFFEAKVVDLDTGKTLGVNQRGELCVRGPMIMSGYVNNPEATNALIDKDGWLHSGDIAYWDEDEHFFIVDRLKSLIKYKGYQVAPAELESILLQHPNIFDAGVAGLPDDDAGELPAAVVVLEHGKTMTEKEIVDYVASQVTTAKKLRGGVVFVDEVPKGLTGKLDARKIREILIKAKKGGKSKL
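Purified P. pyralis luciferase, 10 nM final, with Km-level 10 uM D-luciferin and 10 uM ATP in 50 mM Tris acetate pH 7.5, 10 mM Mg acetate, 0.01% Tween-20, 0.05% BSA; 6-point qHTS titration about 60 µM downward; luminescence read.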
Rab9 prom act = Rab9 promoter activation; Potency, µM (doses to about 9.22 µM), actives largely listed as activators; 2.8% of 320,000 active; Huh7 Rab9 promoter-luciferase reporter, luminescence, 24 h; also: nearly all actives have a fitted effect of over 60% in size
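Luminescence read-out: Huh7 cells stably expressing Rab9-luciferase, treated 24 h with compound at 37 °C, then lysed with luciferase reagent for 10 min at ambient before reading.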
ELG1 genotox = induces genotoxicity in HEK293T cells with luciferase-tagged ELG1 | HEK293T ELG1-luciferase reporter, luminescence, 16 h | 1.3% of 330,000 active | AID 504466 | Potency, µM (top dose mostly 46 µM), most hits filed as activators; also: nearly all actives have a fitted effect of over 60% in size
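DMSO vehicle served as control against compound-treated ELG1-luciferase HEK293T cells; exposure lasted 16 hr at 37 °C and 5% CO2, followed by ONE-Glo luminescence detection after 30 min.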
Numbers stand for hits; [ ] = dose if it differs, or a comment. Rows were chosen to be rich in hits. Some 7.4% of all compounds tested hit in one or more screens of this group. Calls follow the shape of the dose curve; as a rule, active = well fitted curve in the direction sought with a large enough effect; inconclusive = small, poorly fitted or top-dose-only effect, or another doubt; inactive = no such curve, though single readings can be large; an effect the other way counts as inactive or inconclusive.

Screening O=C(Nc1nc2ccccc2[nH]1)c1ccccc1[N+](=O)[O-] returned NPC1 promoter act inconclusive, SMN2 splice up 13µM, FLuc modulator inconclusive, Rab9 prom act inactive and ELG1 genotox inactive.
Cc1ccccc1Cn1c(=O)n(CCC(=O)NCc2ccco2)c(=O)c2sccc21 was read as SMN2 splice up inactive and FLuc modulator inactive.
Cc1cc2ccccn2c1C(=O)Nc1ccccc1 was read as NPC1 promoter act inactive, SMN2 splice up inconclusive, FLuc modulator 10.7µM, Rab9 prom act inconclusive and ELG1 genotox inconclusive.
`O=C(O)c1ccc(NC(=O)c2cccc(C(=O)Nc3ccc(C(=O)O)cc3)c2)cc1` gave NPC1 promoter act inactive, FLuc modulator inactive, Rab9 prom act inactive and ELG1 genotox inactive.
O=C(OCC(=O)N1CCCC1)c1ccccc1O was read as NPC1 promoter act 2.8µM, FLuc modulator 15µM, Rab9 prom act inconclusive and ELG1 genotox inconclusive.
Screening CN(C)S(=O)(=O)Nc1ccc2c(c1)Cc1ccccc1-2 returned NPC1 promoter act inactive, SMN2 splice up inconclusive, FLuc modulator 26.9µM, Rab9 prom act inactive and ELG1 genotox inconclusive.
Screening COc1cc(NC(=O)c2ccc3c(c2)C(=O)N(CCC(C)C)C3=O)c(C(=O)O)cc1OC returned NPC1 promoter act inactive, FLuc modulator inconclusive, Rab9 prom act inactive and ELG1 genotox inactive.
`COc1ccc(NC(=O)C2CCN(S(=O)(=O)c3c(C)noc3/C=C/c3ccco3)CC2)cc1` gave SMN2 splice up inactive and FLuc modulator inactive.
`COC(=O)c1ccc(NC(=S)Nc2ccccn2)cc1` gave NPC1 promoter act 2.8µM, SMN2 splice up 11µM, FLuc modulator inconclusive, Rab9 prom act 1.8µM and ELG1 genotox inconclusive.
`N#CCCS(=O)(=O)c1ccccc1` gave SMN2 splice up inactive.
O=C(COc1ccc(F)cc1Cl)Nc1cccc(S(=O)(=O)N2CCCC2)c1 was read as NPC1 promoter act inactive, FLuc modulator 13µM, Rab9 prom act inactive and ELG1 genotox inactive.
For O=C(Nc1nc2ccc([N+](=O)[O-])cc2s1)C1CCCO1 (stereo not given) the results were NPC1 promoter act inconclusive, SMN2 splice up inconclusive, FLuc modulator 15µM, Rab9 prom act 2.2µM and ELG1 genotox inconclusive.
Cc1cc(C)n(-c2ccc(C(=O)Nc3ccccn3)cc2)n1 was read as NPC1 promoter act 0.89µM, SMN2 splice up 1.6µM, FLuc modulator 6µM, Rab9 prom act 0.5µM and ELG1 genotox inconclusive.
`C/C(=N\NC(=O)COc1ccc(C)cc1C(C)C)c1ccc(-n2ccnc2)cc1` gave NPC1 promoter act inactive, SMN2 splice up inactive, FLuc modulator 1.9µM, Rab9 prom act inactive and ELG1 genotox inactive.
Screening CCOc1ccccc1NC(=O)Nc1nnc(N(C)Cc2ccccc2)s1 returned FLuc modulator inactive.
O=C(NCc1ccc(Cl)cc1)NC1COc2ccccc2C1 (stereo not given) was read as FLuc modulator inactive.
Screening c1ccc(-c2noc(CSc3nc4ccccc4o3)n2)cc1 returned NPC1 promoter act inactive, FLuc modulator inconclusive, Rab9 prom act inactive and ELG1 genotox inactive.
`O=C(N/N=C\c1cccc(F)c1)c1ccc(-c2ccccc2)cc1` gave NPC1 promoter act inactive, FLuc modulator inactive, Rab9 prom act inactive and ELG1 genotox inactive.
CC1CCC(NC(=O)c2ccc(NS(=O)(=O)c3ccc4[nH]c(=O)[nH]c4c3)cc2)CC1 (stereo not given) was read as NPC1 promoter act inconclusive, FLuc modulator inconclusive, Rab9 prom act inconclusive and ELG1 genotox 18µM.
Screening O=C(COc1ccc(C(=O)c2ccccc2)cc1)NCC1CCCCC1 returned NPC1 promoter act inactive, SMN2 splice up inactive, FLuc modulator inactive, Rab9 prom act inactive and ELG1 genotox inactive.
Screening CNC(=O)COc1ccc(C=O)cc1OC returned NPC1 promoter act inactive, SMN2 splice up inactive, FLuc modulator inactive, Rab9 prom act inactive and ELG1 genotox inactive.
Screening CCOc1ccccc1C(=O)Nc1cccc2cccnc12 returned NPC1 promoter act inactive, FLuc modulator 27µM, Rab9 prom act inactive and ELG1 genotox inactive.
CCCCCC(=O)/C=C/C=C\C/C=C\C/C=C\CCCC(=O)O was read as SMN2 splice up inactive.
For COC(=O)c1cc2c(=O)c3ccccc3oc2nc1/C=C/N(C)C the results were NPC1 promoter act inactive, FLuc modulator inconclusive, Rab9 prom act inactive and ELG1 genotox inactive.
`COc1ccc(C2=CC(=O)C[C@H](c3ccc(OC)cc3)C2)cc1` gave NPC1 promoter act inactive, FLuc modulator inactive, Rab9 prom act inactive and ELG1 genotox inactive.
`C=CCn1c(C)cc(C(=O)CN2C(=O)NC3(CCCc4ccccc43)C2=O)c1C` (stereo not given) gave NPC1 promoter act inactive, SMN2 splice up inactive, FLuc modulator 19µM, Rab9 prom act inactive and ELG1 genotox inactive.
